41 molecules from PubChem BioAssay (NCI) can be followed below.

Assay [1] can be described thus: NCI Yeast Anticancer Drug Screen. Data for the rad50 strain (AID 155).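 Note: 0% = growth of vehicle-only cultures of the same strain.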 Conditions: S. cerevisiae rad50 strain growth inhibition; at 50.0 µM; stronger effect = higher value. In short, it runs like this:
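Vehicle-treated cultures provide the reference for the growth inhibition reported for compound-exposed, repair-deficient yeast.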

Assay [2] can be described thus: NCI Yeast Anticancer Drug Screen. Data for the mec2-1 strain (AID 157). The note with it: S. cerevisiae mec2-1 strain, at 50.0 µM, stronger effect = higher value. An outline of the steps:
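Mutant yeast (mec2-1) grown with compound; growth inhibition relative to vehicle control reported.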

Assay [3] can be described thus: NCI Yeast Anticancer Drug Screen. Data for the sgs1 mgt1 strain (AID 161).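 Note: 0% = growth of cultures given vehicle only.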 The note with it: S. cerevisiae sgs1 mgt1 strain, at 50.0 µM, stronger effect = higher value. An outline of the steps: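 This yeast growth screen uses a strain with defined DNA-repair lesions; compound-treated growth is compared with vehicle-treated growth.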
Assay [4] can be described thus: NCI Yeast Anticancer Drug Screen. Data for the cln2 rad14 strain (AID 165).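 Note: 0% = growth equal to vehicle treated cultures.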 Conditions: S. cerevisiae cln2 rad14 strain, at 50.0 µM, stronger effect = higher value. In short, it runs like this:
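Readout is yeast growth inhibition versus vehicle-treated controls, using a strain with cln2 and rad14 alterations exposed to compound.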

The nature of assay [5]: NCI Yeast Anticancer Drug Screen. Data for the bub3 strain (AID 167). The note with it: S. cerevisiae bub3 mutant strain, at 50.0 µM, stronger effect = higher value. An outline of the steps:
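Mutant yeast screening strain plus compound; vehicle-treated cultures serve as the 0% inhibition reference.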

The nature of assay [6]: NCI Yeast Anticancer Drug Screen. Data for the mlh1 rad18 strain (AID 175). The note with it: S. cerevisiae mlh1 rad18 strain growth inhibition; at 50.0 µM; stronger effect = higher value. In short, it runs like this:
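Genetically defined yeast (DNA repair-deficient) exposed to compounds; growth inhibition determined relative to vehicle.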

The panel holds about 79,000 compounds, 15% with a hit somewhere; the sample as a whole holds those more often. Unmarked numbers belong to inactive results. Calls of active or inactive are those of the source. Cut-off read from the data, not from the text of the source: active = growth inhibition above about 70%; inactive = the rest.

Regarding `O=C(Nc1cccc(Cl)c1)Nc1ccc(Sc2ccc(Cl)cc2)o1`, the growth inhibition was 55.1% in assay [1]; 7% in assay [2]; 70.6% (active) in assay [3]; 29.9% in assay [4]; 47.6% in assay [5]; 69.8% in assay [6].

Turning to `Cc1ccc(S(=O)(=O)Nn2c(O)c(C#N)c(-c3ccc(Cl)cc3)c(C#N)c2=O)cc1`, the growth inhibition is 1.3% in assay [1]; 20.3% in assay [2]; 11.2% in assay [3]; 11.5% in assay [4]; 15.5% in assay [5]; 32.3% in assay [6].

For the molecule `CCCCC(C(O)c1ccc(C(C)C)cc1)N(CC)CC` (stereo unspecified), the growth inhibition is 56.2% in assay [1]; 34.1% in assay [2]; 53.9% in assay [3]; 9% in assay [4]; 62.2% in assay [5]; 38% in assay [6].

Take `COc1ccc(/C=C2/C(=O)N(C(=O)c3ccc(Cl)cc3)N=C2C)cc1OC`: the growth inhibition is -18.7% in assay [1]; -36.9% in assay [2]; -32.6% in assay [3]; -3.55% in assay [4]; -17.1% in assay [5]; -35.5% in assay [6].

For `CC(=[N-])CC(C)=O.O=C(CC(=Nc1ccccc1)c1ccccc1)c1ccccc1.[Cu+]`, the growth inhibition is -21.2% in assay [1]; -7.5% in assay [2]; 1.6% in assay [3]; 29.3% in assay [4]; -3.45% in assay [5]; 16.2% in assay [6].

For `C#CC(OC(=O)c1cc([N+](=O)[O-])cc([N+](=O)[O-])c1)C1OC(C)(C)OC1C1COC(C)(C)O1` (stereo unspecified), the growth inhibition in assay [1] was 27%; in assay [2] it was 26.4%; in assay [3], 57.1%; in assay [4], -1%; in assay [5], 7.25%; in assay [6], 58.5%.

Turning to `CC(O)CC(C)(C)O` (stereo unspecified), the growth inhibition in assay [1] is 28.1%; in assay [2] it was 13.1%; in assay [3] it was 8.55%; in assay [4], 9.9%; in assay [5], 15.3%; in assay [6], 4.2%.

For the molecule `CC1=NN(C(=O)c2ccc(Cl)cc2)C(=O)/C1=C/c1ccc(O)cc1`, the growth inhibition in assay [1] was -6.65%; in assay [2], -16.6%; in assay [3], -38.6%; in assay [4], -7.55%; in assay [5] it was -3.55%; in assay [6], -19.9%.

With `COC(=O)CC(=O)c1cccc([N+](=O)[O-])c1`, the growth inhibition in assay [1] is 8.95%; in assay [2] it was -22.1%; in assay [3] it was -3.15%; in assay [4], 16.5%; in assay [5], -26.8%; in assay [6], 0.15%.

Take `O=C(NC(=O)C(F)(F)F)Nc1cccc(C(F)(F)F)c1`: the growth inhibition in assay [1] was 15.6%; in assay [2], 1.1%; in assay [3] it was -14.1%; in assay [4] it was -4.85%; in assay [5], -8.25%; in assay [6] it was 2.9%.

With `c1ccc(SCCC(Sc2ccccc2)Sc2ccccc2)cc1`, the growth inhibition was -3.45% in assay [1]; 5% in assay [2]; -3.75% in assay [3]; -13.8% in assay [4]; -1.6% in assay [5]; 3.65% in assay [6].

For the molecule `NC1=C(O)C(=O)C(c2cccc(O)c2)O1` (stereo unspecified), the growth inhibition in assay [1] is -8.1%; in assay [2], -10.1%; in assay [3], 7.9%; in assay [4] it was -5.05%; in assay [5], 3.2%; in assay [6], 8.45%.

For the molecule `Nc1ccc(/C=C/c2ccc(N)cc2)cc1`, the growth inhibition in assay [1] was 9.05%; in assay [2], -0.95%; in assay [3] it was -1.4%; in assay [4], -1.25%; in assay [5], 8.9%; in assay [6], 5.05%.

For `c1scc2c1COCCOCCOCCOCCOCCOCCOC2`, the growth inhibition in assay [1] is -21.7%; in assay [2], -14.8%; in assay [3], 10.4%; in assay [4] it was 5.05%; in assay [5] it was 6.3%; in assay [6], -6.9%.

`COc1ccc(C2OCC(C)O2)cc1OC` (stereo unspecified): the growth inhibition in assay [1] was -13.4%; in assay [2], 16.1%; in assay [3], -8.2%; in assay [4], -31.4%; in assay [5] it was -31.4%; in assay [6] it was -7.3%.

Take `O=C(O)CCNc1ncnc2nc[nH]c12`: the growth inhibition was -65.5% in assay [1]; -13.2% in assay [2]; -33.5% in assay [3]; -34.6% in assay [4]; 24.4% in assay [5]; -19.9% in assay [6].

For `CCOC(=O)c1c(C)[nH]c(=S)c(C#N)c1-c1ccc(Cl)cc1`, the growth inhibition in assay [1] is 13%; in assay [2] it was 12.1%; in assay [3], 34.4%; in assay [4], 4.55%; in assay [5], 28.6%; in assay [6], -1.55%.

With `O=CC(=O)c1ccc(F)cc1`, the growth inhibition in assay [1] was -20.2%; in assay [2] it was -10%; in assay [3], -0.15%; in assay [4] it was -15.2%; in assay [5], -8.55%; in assay [6], 2%.

As to `CCOC(=O)C1C(c2cc(OC)c(OC)c(OC)c2)c2cc3c(cc2OC1(C)N1CCCC1)OCO3` (stereo unspecified), the growth inhibition in assay [1] is 7.15%; in assay [2], -0.45%; in assay [3], -12.3%; in assay [4], 20.5%; in assay [5], 1.55%; in assay [6], 22.1%.

`C1CCC2(CC1)SCCS2`: the growth inhibition in assay [1] was 2%; in assay [2], -18.4%; in assay [3], -1.9%; in assay [4], -48.9%; in assay [5] it was -9.4%; in assay [6], -10.4%.

Take `CSc1ccc(NC(=O)N(Cc2ccccc2)c2ccccc2)cc1`: the growth inhibition in assay [1] was 3.75%; in assay [2] it was 16.9%; in assay [3] it was 11.9%; in assay [4] it was -6.4%; in assay [5], 19.2%; in assay [6], 13.8%.

Take `C=C(C)/C=N/NS(=O)(=O)c1ccc(C)cc1`: the growth inhibition was -14.6% in assay [1]; 9.65% in assay [2]; 6.7% in assay [3]; -26.1% in assay [4]; -18.1% in assay [5]; 4.9% in assay [6].

With `COc1ccc(CCN2CCc3c(C)c(C#N)c4nc5ccccc5n4c32)cc1OC`, the growth inhibition is 5.75% in assay [1]; 26% in assay [2]; 28.5% in assay [3]; 12.1% in assay [4]; 52.4% in assay [5]; 34.5% in assay [6].

Consider `Oc1cc(CN2COc3ccccc32)c(O)cc1CNC1CCCCC1`, for which the growth inhibition in assay [1] is -6.65%; in assay [2], -4.95%; in assay [3], -25.6%; in assay [4] it was 62.5%; in assay [5] it was -33.7%; in assay [6], -12.3%.

Consider `O=c1oc2ccccc2c2c1Sc1ccccc1N2`, for which the growth inhibition in assay [1] was -0.95%; in assay [2], -22%; in assay [3] it was 17%; in assay [4] it was 12.8%; in assay [5], 2.05%; in assay [6], -9.1%.

For the molecule `CCOC(=O)C(N=Nc1ccccc1)C(=O)c1ccccc1` (stereo unspecified), the growth inhibition in assay [1] is 23.4%; in assay [2] it was -2.75%; in assay [3] it was 50.7%; in assay [4] it was -22.1%; in assay [5], 38.8%; in assay [6], 28.5%.

For `N#CCCC(CC#N)C1([N+](=O)[O-])CCCCC1` (stereo unspecified), the growth inhibition in assay [1] was 23.8%; in assay [2], 29.2%; in assay [3], 7.85%; in assay [4], 53.1%; in assay [5] it was 32.8%; in assay [6], 3.55%.

`Cc1cc(C)nc(NS(=O)(=O)c2ccc(NC(=O)c3ccncc3)cc2)n1`: the growth inhibition was -7.75% in assay [1]; -17.1% in assay [2]; 3.05% in assay [3]; 9.55% in assay [4]; -8.25% in assay [5]; -17.1% in assay [6].

As to `Cn1nc(-c2ccccc2)c([N+](=O)[O-])c1NCc1ccccc1`, the growth inhibition in assay [1] is -0.8%; in assay [2] it was -1.95%; in assay [3], -4.4%; in assay [4], -29.1%; in assay [5], 6.4%; in assay [6] it was 1.15%.

`CCCCCOC(=O)c1cccnc1`: the growth inhibition in assay [1] was -8.75%; in assay [2] it was -16.1%; in assay [3] it was -15%; in assay [4], -0.2%; in assay [5], 0.7%; in assay [6], -1.5%.

Take `NC(=O)NNCc1ccccc1`: the growth inhibition in assay [1] was -9.35%; in assay [2] it was -0.3%; in assay [3], -27.2%; in assay [4], -17.4%; in assay [5] it was -5.6%; in assay [6], -53.8%.

`O=c1[nH]nc(NC2Nc3ccccc3N2)c2ccccc12`: the growth inhibition in assay [1] was 17.3%; in assay [2], 15.1%; in assay [3] it was 9.15%; in assay [4], -19.2%; in assay [5] it was 6.6%; in assay [6] it was 13.4%.

For `CCCC(F)C(=O)OCC` (stereo unspecified), the growth inhibition in assay [1] was 11.5%; in assay [2], -6.35%; in assay [3], 5.4%; in assay [4] it was -9.35%; in assay [5] it was 10%; in assay [6] it was 0.3%.

For `CNC(=O)c1ccccc1C(=N)c1ccccc1`, the growth inhibition was -12.6% in assay [1]; -5.4% in assay [2]; -11.2% in assay [3]; -8.05% in assay [4]; -9.65% in assay [5]; -8.35% in assay [6].

For `C(=N\c1oc(-c2ccccc2)c(-c2ccccc2)c1-c1ccccc1)/c1ccccc1`, the growth inhibition was 14.4% in assay [1]; -5.15% in assay [2]; -4.85% in assay [3]; 14.3% in assay [4]; 4.2% in assay [5]; 6.2% in assay [6].

For `CO/C(=N\N=C\c1cc(OC)ccc1OC)c1ccncc1`, the growth inhibition was 0.6% in assay [1]; -13.2% in assay [2]; -23.6% in assay [3]; 10.7% in assay [4]; -38.8% in assay [5]; -11.2% in assay [6].

`O=S=C(c1ccccc1)N1CCc2ccccc21`: the growth inhibition in assay [1] was 22.4%; in assay [2] it was 3.75%; in assay [3], 12.1%; in assay [4] it was 7.15%; in assay [5] it was 18.4%; in assay [6] it was 22.7%.

With `COC(=O)c1csnn1`, the growth inhibition in assay [1] was 1.2%; in assay [2], 10.8%; in assay [3], 12.7%; in assay [4], 8.5%; in assay [5], 4.3%; in assay [6], 10.2%.

For the molecule `C[C@]12CC[C@@H]3c4ccc(O)cc4CC[C@H]3[C@@H]1CC[C@@H]2OP(=O)(O)O`, the growth inhibition was -0.15% in assay [1]; -9.95% in assay [2]; -37.1% in assay [3]; -27.4% in assay [4]; -6.45% in assay [5]; -16.6% in assay [6].

As to `C=C(C)COc1ccc(-c2ccccc2)cc1`, the growth inhibition was 24.5% in assay [1]; 7.35% in assay [2]; 8% in assay [3]; -4.95% in assay [4]; -3.85% in assay [5]; -3.2% in assay [6].

As to `COC(=O)C1C(C(=O)OC)C2N(c3ccccc3)C=NN2C1C(=O)c1ccccc1` (stereo unspecified), the growth inhibition was -62.2% in assay [1]; -10.2% in assay [2]; -16% in assay [3]; -3.65% in assay [4]; 5.05% in assay [5]; -4.65% in assay [6].
